Data reported in publication PMC12136788.
In all, about 24,000 sequences were measured (“enrichment r”: median about 0.99, highest 2% from about 3.7 on). The list comes from a sample in which the highest values are over-represented; it also holds similar and randomly drawn sequences.

T1: UNK ZnF1-3 (human, UniProt Q9C0B0 31-174)
T1 sequence: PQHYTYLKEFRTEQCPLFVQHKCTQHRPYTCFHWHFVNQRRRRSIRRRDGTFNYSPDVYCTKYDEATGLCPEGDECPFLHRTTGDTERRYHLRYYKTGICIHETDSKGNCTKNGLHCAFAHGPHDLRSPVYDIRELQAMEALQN

B1: chr14:57575763:57575764:+_ENSMUSG00000021945_ENSMUST00000022511|mus_hu|FALSE|FALSE (ssRNA)
RNA: GGGAGUUCUACAGUCCGACGAUCCACUGUUUUCAGGCCAAAAUACUUAGUGUUAAAGUAGAACAGUGUAUUCAGAAGAGCUACUGGAGAGUGUGAUCCUAGUUGUUUUAUCCUCCAGAGAUAGUCUUCUUCAACUCGAGAGAACAACAGAGGAUUGAGCAUCA
B2: chr1:183495733:183495734:+_ENSG00000116698_ENST00000515829|hu_hu|FALSE|FALSE (ssRNA)
RNA: GGGAGUUCUACAGUCCGACGAUCGGAAGACUUCACACGGCAUGGUAAAUCUACAUUAAAUACUGUACACAGUUCUUGUAAUAACUGAGUAUAGAAGCCACUAGCUGCCUCUAGGAACAGAGAAAGGUUUGCCUGAACUUCACUCAACAGAGGAUUGAGCAUCA
B3: chr12:58340223:58340224:+_ENSMUSG00000079104_ENSMUST00000139049|mus_mus|motif|central (ssRNA)
RNA: GGGAGUUCUACAGUCCGACGAUCCUGUAUUUUGGAGCAGUGUUUCAUCUUGUCUUCCUGAGGUAUGGUAUUGGUAACGGCGGCUGCUUCAAAGCAUGCAUUGUUGAUGCGAGAAAUGGCAGGGCCAGAGAAGAUUCCAUGCGUCAACAGAGGAUUGAGCAUCA
B4: chr12:39763582:39763583:-_ENSG00000139116_ENST00000544797|hu_mus|hu_hu_hu_mus_False|18_58 (ssRNA)
RNA: GGGAGUUCUACAGUCCGACGAUCCUCUAGGAACUGGGCAUUCACUUUGAAUUCAGGAGGGGGCAGCCCGUUUUUAAUUGCUAUGUGCUUUUUCUCAUCAAUACUCUUGAACAGGUGUUUAACAGCUCGAGAGAUGAUGCCCUGCAACAGAGGAUUGAGCAUCA
B5: chr2:74756847:74756848:-_ENSG00000115307_ENST00000377526|hu_hu|FALSE|FALSE (ssRNA)
RNA: GGGAGUUCUACAGUCCGACGAUCGCCGCCAUUUUCGCGCCCGGCCGCAGGGGCUCUUGGGAAGGCGGAGUCUUUGGGCAUCCGCCCGGGGUGAGGGGACCCGAAGUCCUGAGGCGCGCCGGAAGGGCUAGCGGUCCCAGCAUACAACAGAGGAUUGAGCAUCA
B6: 138058580_138059465_3786_CDS_ENSMUSG00000041642_ENSMUST00000075164|mouse|control|control (ssRNA)
RNA: GGGAGUUCUACAGUCCGACGAUCGGAGGCCAGGGACUUGGUGAUGUUCUUGGUAGAGCUGUCCAAUGGGGGUCCUAGGCACUCCGCAGACACGGCCUUCAUCUGUGCGGAUAGCUUGGGCUCACCCUUGAACUUGAAGUCAUCCAACAGAGGAUUGAGCAUCA
B7: chr8:104447970:104447971:+_ENSG00000164934_ENST00000297579|hu_hu|hu_hu_hu_mus_False|78_98 (ssRNA)
RNA: GGGAGUUCUACAGUCCGACGAUCAUACACUUCCCUGCUUCGACUUUUGUCCACAGGAAAGAUUCGAAUAGACUUAUCAAAGCUGGCAGACACAAAUUCCUUCCCAGUGGGAGAGUAGUCCACAUCAAGUACUGCAGACACGUGCAACAGAGGAUUGAGCAUCA
B8: chr15:78454051:78454052:+_ENSG00000166411_ENST00000558554|hu_mus|FALSE|FALSE (ssRNA)
RNA: GGGAGUUCUACAGUCCGACGAUCAUGCUCAAUUCCACUGUAUUCUCCUUCCGUGUUCUCUCGGAUGGUGACGAUAUUUACAUCCGUGUAAGGGGUUUUAUAACCUUCAAUUGAGACACAUGGCCGGACAUUGGCAUAAAGGUCCAACAGAGGAUUGAGCAUCA
B9: chr11:93987321:93987322:+_ENSMUSG00000020859_ENSMUST00000103168|mus_mus|motif|central (ssRNA)
RNA: GGGAGUUCUACAGUCCGACGAUCUACAAAGUUACAUUCCGAACCCCAGGGAUUCCAUAAUAGAAAUAAAUACUGAAAUAACGGCAUUGCUAAAUGAGCUUUUUACGCAUAGAAAUGAAGCCGUGGCCUCUAAAGACAGCAAAUCAACAGAGGAUUGAGCAUCA
B10: chr10:122431106:122431107:-_ENSMUSG00000034602_ENSMUST00000073792|mus_mus|FALSE|FALSE (ssRNA)
RNA: GGGAGUUCUACAGUCCGACGAUCAAUAUUUUCAAAAUGUUGCCACUCUUACUAUUUUGAUACUUUAUCAGUGAUAGUCCUAUUCUUUAAUUCACAAGUGAGUAUAUCAAAAUAUAAAAAAUACACGGCUUGAGUCAUUUUUUUCAACAGAGGAUUGAGCAUCA
B11: chr14:73742652:73742653:-_ENSG00000133961_ENST00000557597|hu_mus|FALSE|FALSE (ssRNA)
RNA: GGGAGUUCUACAGUCCGACGAUCCUAACCCGCUCACUUUUGGCAAGAUUACUUACAACUCAUACUUUUUAAUAUUGAGAACUAUUUAAAAUAUUCUAGGUGCAUAAAAAUAAAGAUUUUGGCUUUUUGAUAUAUAUAUAUAUACAACAGAGGAUUGAGCAUCA
B12: chr14:73742652:73742653:-_ENSG00000133961_ENST00000557597|hu_hu|motif|central (ssRNA)
RNA: GGGAGUUCUACAGUCCGACGAUCCCCCUUUACCUUUGGCAAGAUUACUUACAACUCAUACAACUUCUUAAUAUCUGAGAACGGUUUAAAAUAUUCUAAAUGCAUAAAAAUAAAGAUUUUGGCUUUUGAUAUAUAUAAUAUUUACAACAGAGGAUUGAGCAUCA
B13: chr17:65740002:65740003:+_ENSG00000130935_ENST00000581375|hu_hu|hu_hu_hu_mus_False|68_98 (ssRNA)
RNA: GGGAGUUCUACAGUCCGACGAUCAACAAAUCUUUCUCUGGAUGAAGAACAGGAAGAUUCAUAUUAACUUUAUAAAAUAUCCAUCAAGUUAGGUGUGGUGGCCACACCUUUACUCCCAGCACUUUGGGAGGUGGAUCUCUGAGUCAACAGAGGAUUGAGCAUCA
B14: chr6:135286264:135286265:-_ENSG00000112339_ENST00000367826|hu_hu|FALSE|FALSE (ssRNA)
RNA: GGGAGUUCUACAGUCCGACGAUCUUUGCCAGUUGGCAACUUAGAAUUUUUGCAGAGGUGAUUAUUAAUACUUCUUUGCAGCUAAUUUUAGCUUUAAUUUUUCUCUCUCAUCUAAAAACAUAUCAAUUGCACAUUGUUCCUUUGCAACAGAGGAUUGAGCAUCA

Each binder was assayed against T1, UNK ZnF1-3 (assay: nsRBNS (natural sequence RNA bind-n-seq); RBNS binding buffer (assumed for nsRBNS): 25 mM Tris pH 7.5, 150 mM KCl, 3 mM MgCl2, 0.01% Triton X-100, 500 ug/ml BSA, 20 U/ml SUPERase-In, 4 C; UNK is unkempt and MSI1 is Musashi-1; names of the RNAs are library labels; protein concentration not given here; high values mean tight binding).

Binder	binding signal
B1	1.1 enrichment R
B2	1.13 enrichment R
B3	0.938 enrichment R
B4	1.58 enrichment R
B5	0.69 enrichment R
B6	0.543 enrichment R
B7	0.994 enrichment R
B8	0.781 enrichment R
B9	1.35 enrichment R
B10	0.965 enrichment R
B11	6.08 enrichment R
B12	3.97 enrichment R
B13	1.02 enrichment R
B14	0.804 enrichment R
